Compounds with a hit are over-represented: about 10% of the library has one in this group of screens.
HP1b binding inh – inhibitors of HP1-beta chromodomain binding to methylated histone tails; P83916; AlphaScreen HP1-beta / biotin-H3K9me3 peptide binding; Potency, µM (doses to about 114 µM), hits mostly inhibitors; actives 0.56% (n = 390,000); AID 540317; note: nearly all actives have a fitted effect of over 70% in size
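Compound inhibition of the preformed complex between 50 nM HP1-beta and 50 nM biotinylated H3K9me3 peptide was read by AlphaScreen. Buffer was PBS pH 7.4 with 0.01% Tween-20. Incubations ran 30 min at room temperature, with 10 ug/mL donor/acceptor beads.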
GLS inh – blocks human kidney-isoform glutaminase activity; GLS enzymatic activity, qHTS titration; Potency, µM (titrated, usually from 45.5 µM), most hits filed as inhibitors; actives 0.21% (n = 410,000)
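hKGA; 45 mM KH2PO4 pH 8.2 + 0.02% Tween-20; cpd via pin tool; 1 mM Gln soln; GluOx/HRP/Amplex Red; RT 30 min; fluor. t0 & final.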
G9a block – blocks human histone lysine methyltransferase G9a; Q96KQ7; G9a H3K9 monomethylation, AlphaScreen, 2 h; Potency, µM (top dose mostly 102 µM), hits mostly inhibitors; actives 8.8% (n = 350,000); AID 504332; note: nearly all actives have a fitted effect of over 75% in size
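G9a (20 nM) was preincubated 15 min with compound, then reacted 2 h at room temperature with 500 nM biotin-H3K9 peptide and 20 µM SAM. Monomethyl-H3K9 detected by AlphaScreen using anti-H3K9me1 antibody.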
BAZ2B block – inhibitors of human BAZ2B bromodomain | actives 4.4% (n = 360,000) | AlphaScreen BAZ2B-H3K14Ac peptide displacement | Q9UIF8 | AID 504333 | Potency, µM (top dose mostly 114 µM), hits mostly inhibitors; note: nearly all actives have a fitted effect of over 60% in size
Target sequence (Q9UIF8 whole entry, looked up): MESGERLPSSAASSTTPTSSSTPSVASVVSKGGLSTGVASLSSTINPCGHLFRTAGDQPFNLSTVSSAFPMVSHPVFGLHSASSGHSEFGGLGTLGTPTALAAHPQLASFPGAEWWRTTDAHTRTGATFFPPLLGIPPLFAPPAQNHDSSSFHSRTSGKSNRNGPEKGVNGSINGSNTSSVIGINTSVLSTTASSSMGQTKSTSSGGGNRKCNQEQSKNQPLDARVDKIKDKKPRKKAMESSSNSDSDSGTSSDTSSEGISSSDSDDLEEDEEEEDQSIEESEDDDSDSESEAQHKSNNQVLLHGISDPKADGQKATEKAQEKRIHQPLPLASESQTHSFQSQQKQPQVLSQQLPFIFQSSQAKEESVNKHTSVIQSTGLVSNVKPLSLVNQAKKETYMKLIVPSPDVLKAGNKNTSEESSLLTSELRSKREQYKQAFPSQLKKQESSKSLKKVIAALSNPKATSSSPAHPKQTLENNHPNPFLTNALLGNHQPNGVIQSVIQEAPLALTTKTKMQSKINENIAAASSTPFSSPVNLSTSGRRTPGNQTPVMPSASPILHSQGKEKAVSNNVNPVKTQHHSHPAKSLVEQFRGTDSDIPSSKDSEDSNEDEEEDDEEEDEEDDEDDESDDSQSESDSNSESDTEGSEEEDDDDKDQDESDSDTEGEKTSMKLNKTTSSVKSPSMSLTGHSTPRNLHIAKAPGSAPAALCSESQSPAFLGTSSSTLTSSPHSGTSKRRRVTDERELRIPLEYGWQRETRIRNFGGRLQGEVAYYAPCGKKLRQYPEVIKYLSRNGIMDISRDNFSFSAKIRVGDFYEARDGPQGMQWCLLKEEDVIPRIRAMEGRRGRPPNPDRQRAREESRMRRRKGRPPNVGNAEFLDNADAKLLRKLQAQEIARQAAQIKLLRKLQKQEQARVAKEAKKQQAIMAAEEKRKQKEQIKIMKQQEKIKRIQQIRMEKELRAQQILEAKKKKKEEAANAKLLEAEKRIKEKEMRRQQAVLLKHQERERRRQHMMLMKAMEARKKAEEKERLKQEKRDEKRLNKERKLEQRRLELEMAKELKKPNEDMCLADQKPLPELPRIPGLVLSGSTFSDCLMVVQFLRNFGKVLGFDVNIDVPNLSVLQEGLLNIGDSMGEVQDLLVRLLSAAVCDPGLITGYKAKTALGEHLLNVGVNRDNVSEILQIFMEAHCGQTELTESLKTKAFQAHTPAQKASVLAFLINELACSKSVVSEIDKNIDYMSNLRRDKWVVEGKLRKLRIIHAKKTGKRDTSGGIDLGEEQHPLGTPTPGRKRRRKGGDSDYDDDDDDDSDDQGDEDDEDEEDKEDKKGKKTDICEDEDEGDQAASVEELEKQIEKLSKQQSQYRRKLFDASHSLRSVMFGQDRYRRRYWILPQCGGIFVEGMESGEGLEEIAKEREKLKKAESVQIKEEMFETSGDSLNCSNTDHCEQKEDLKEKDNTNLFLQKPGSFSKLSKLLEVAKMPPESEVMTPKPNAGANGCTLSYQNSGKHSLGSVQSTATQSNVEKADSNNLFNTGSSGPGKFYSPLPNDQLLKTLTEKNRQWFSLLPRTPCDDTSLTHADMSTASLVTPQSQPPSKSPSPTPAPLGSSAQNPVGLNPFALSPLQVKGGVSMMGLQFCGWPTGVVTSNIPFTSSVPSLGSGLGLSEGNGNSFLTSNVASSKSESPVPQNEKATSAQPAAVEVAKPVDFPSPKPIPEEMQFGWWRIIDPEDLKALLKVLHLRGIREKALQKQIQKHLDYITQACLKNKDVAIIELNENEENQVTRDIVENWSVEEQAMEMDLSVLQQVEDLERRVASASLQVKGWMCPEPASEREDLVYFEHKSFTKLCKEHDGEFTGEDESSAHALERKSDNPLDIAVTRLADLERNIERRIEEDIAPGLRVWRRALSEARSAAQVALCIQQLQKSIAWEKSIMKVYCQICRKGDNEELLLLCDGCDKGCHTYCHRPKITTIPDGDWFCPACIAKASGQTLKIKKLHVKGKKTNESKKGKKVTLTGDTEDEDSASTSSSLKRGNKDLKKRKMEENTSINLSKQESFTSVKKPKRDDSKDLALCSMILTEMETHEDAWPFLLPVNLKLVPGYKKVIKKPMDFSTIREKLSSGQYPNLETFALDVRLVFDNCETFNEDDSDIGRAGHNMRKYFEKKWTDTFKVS
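AlphaScreen displacement of biotin-H3(5-23)K14Ac peptide (50 nM final) from BAZ2B (50 nM final) in PBS pH 7.4, 0.01% Tween-20; complex preformed 30 min RT, then compounds (top 110 uM) 30 min RT, beads 20 min dark.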
JMJD2A Tudor inh – blocks the human JMJD2A Tudor domain; O75164; AlphaScreen JMJD2A-Tudor / H3K4me3 peptide binding; Potency, µM (top dose mostly 114 µM), actives largely listed as inhibitors; actives 4.4% (n = 390,000); AID 504339; note: nearly all actives have a fitted effect of over 50% in size
A number is an active result; . = inactive; ? = inconclusive; / = no result given; [ ] = another dose, or the depositor's remark. Calls come from the whole dose curve; as a rule, active = well fitted curve in the direction sought with a large enough effect; inconclusive = small, poorly fitted or top-dose-only effect, or another doubt; inactive = no such curve, though single readings can be large; an effect the other way counts as inactive or inconclusive.

SMILES	HP1b binding inh	GLS inh	G9a block	BAZ2B block	JMJD2A Tudor inh
Cc1nc(NC(=O)CCc2ccccc2)sc1C	?	.	10µM	?	.
O=C(NCc1ccccc1Cl)c1ccc2c(c1)N(Cc1ccccc1)C(=O)c1ccccc1S2	.	.	.	.	.
COCCn1cc(C(=O)NCc2cccs2)c2c3ccccc3n(C)c2c1=O	.	.	50.1µM	.	.
Cc1ccc2c(c1)C(c1ccc(F)cc1)N(C(=O)COc1ccc(Cl)cc1Cl)CC(=O)N2 (centres undefined)	.	.	.	.	.
N#CCCN1CCN(C(=S)c2ccc(-c3cccc(Cl)c3)o2)CC1	?	.	8.91µM	35.5µM	35.5µM
S=C(NCCCn1ccnc1)NC1CCCCC1	.	.	.	.	.
CCC1CCc2[nH]nc(C(=O)O)c2C1 (centres undefined)	.	.	25.1µM	?	50.1µM
Cc1ccc(NC2(c3ccccc3)C(=O)c3ccccc3C2=O)cc1F	.	.	13µM	?	?
COC(=O)C1[C@@H](OC)C(OC(=O)COc2ccc(OC)cc2)C[C@@H]2CN3CCc4c([nH]c5cc(OC)ccc45)[C@H]3C[C@H]12 (some centres undefined)	/	.	.[12.7 µM]	/	/
CC(C)(C)OC(=O)N(CC1CCNCC1)C(=O)c1[nH]c(C(F)(F)F)nc1-c1ccccc1	/	.	/	/	/
C=C1CC[C@H](O)C/C1=C/C=C1\CCC[C@]2(C)C([C@H](C)CC[C@@H](O)C(C)(C)O)CC[C@@H]12 (some centres undefined)	/	/	.	/	/
O=C(O)COc1ccc(/C=C/c2nc(-c3ccccc3O)n[nH]2)cc1	.	.	13µM	.	.
O=C(O)c1ccc(N/N=C/c2cc3ccccc3nc2Cl)cc1	.	.	?	.	.
CC1CCCN(CCCNC(=O)C2CC(=O)N(c3ccc(F)c(Cl)c3)C2)C1 (centres undefined)	.	.	.[12.7 µM]	.	.
CCOc1ccc(/C=C2/SC(=S)N(CCC(=O)Nc3ccc(C(=O)O)cc3)C2=O)cc1	35.5µM	?	15.8µM	31.6µM	10µM
CC(C)(C)OC(=O)N1CCC[C@H]1C(=O)NCc1ccc(Cl)cc1Cl	.	.	.	.	45µM
Cc1ccc(NC(=O)C2CC(=O)n3ncnc3N2)cc1C (centres undefined)	.	.	56µM	.	.
COc1cccc2[nH]c(C(=O)NN)c(N)c12	.	.	50µM	?	?
CC(C)C1Nc2ccc(S(N)(=O)=O)cc2C2C=CCC21 (centres undefined)	.	.	1.4µM	?	?
CCCCC[C@]12Cc3ccccc3C(O1)C1=C(CC(C)(C)CC1=O)O2	/	/	/	.[22.9 µM]	/
O=C(c1ccco1)N(CCCN1CCOCC1)c1nc(-c2ccc(Cl)cc2)cs1	.	.	?	.	.
O=C(O)Cn1c(=O)c(-c2ccccc2)nc2ccccc21	.	.	/	.	.
CC(C)(C)NCc1cc(Br)ccc1OCc1cccs1	.	.	18µM	.	.
COc1ccccc1NC(=O)CN1CCN(C2c3ccccc3-c3ccccc32)CC1	.	.	/	.	.
CCN(CC)S(=O)(=O)c1ccc2c(c1)N(CC(=O)Nc1cccc(C#N)c1)C(=O)CO2	.	.	.	.	.
SMILES	HP1b binding inh	GLS inh	G9a block	BAZ2B block	JMJD2A Tudor inh
CC(NS(=O)(=O)c1ccc(Br)cc1)C(=O)NCCc1ccccc1 (centres undefined)	.	.	39.8µM	.	.
COc1ccc(C(C)NS(=O)(=O)Cc2ccccc2)cc1 (centres undefined)	.	.	50µM	.	.
CC(=O)/C(=N\Nc1ccc(C)cc1)Sc1nncn1C	.	.	8.91µM	.	?
CCCCCCCN1C(Nc2ccccc2)=NC[C@@H]1C	.	.	.[2.33 µM]	.	.
Cc1ccc(NC(=O)CSc2nnc3[nH]c(=O)cc(-c4ccccc4)n23)cc1Cl	.	.	.	.	?
COc1ccc(N2C(=O)CC(N3CCC(O)(c4cccc(C(F)(F)F)c4)CC3)C2=O)cc1 (centres undefined)	.	.	40µM	.	.
Cc1ccc(-c2nnc(SCC(=O)c3ccc(Cl)cc3)n2-c2ccccc2)cc1	.	.	.	.	?
CC(C)Cc1nnc(NC(=O)C2CCCN(C(=O)c3ccc(Cl)cc3)C2)s1 (centres undefined)	/	.	/	/	/
CC(=O)Nc1cc2c(cc1Br)OCCO2	.	.	.[12.7 µM]	.	.
C/C(=N\O)C(=O)NCCN(C)C	.	.	?	.	7.94µM
CN1CCN(c2nc(-c3ccccc3C(F)(F)F)nc3ccccc23)CC1	/	/	.[0.501 µM]	/	/
Cc1cnc(CNc2cc(-c3ccc(N(C)C)cc3)ncn2)cn1	/	/	.[0.501 µM]	/	/
COc1cc(C)c(Cl)cc1S(=O)(=O)NCc1ccco1	.	.	.[12.7 µM]	.	.
O=C(O)Cc1ccc(N=Nc2c(O)c(C(=O)O)cc3ccccc23)cc1	50µM	.	40µM	28µM	56µM
O=S(=O)(Nc1nc2ccccc2nc1N1CCN(c2ccccc2)CC1)c1ccc(F)cc1	.	.	50µM	?	?
CN1C(=O)c2ccccc2N(C)C1c1ccccc1Cl (centres undefined)	.	.	.[0.501 µM]	.	.
CCCN(CCC)CCCNC(=O)c1cc2c(=O)[nH]c3ccccc3c2n1C	.	.	.	.	.
Cc1ccc(NC(=O)C2CCCN(S(=O)(=O)c3ccc4c(c3)CCCC(=O)N4)C2)cc1N(C)C (centres undefined)	.	.	.	.	.
Cc1ccc(S(=O)(=O)N2CCCC2C(=O)Nc2nc3ccccc3s2)cc1 (centres undefined)	.	.	15.8µM	.	.
O=C(NCc1nnc(SCC(=O)N2CCCC2)o1)c1c(F)cccc1F	.	.	.	.	.
CCCC[n+]1c(C)sc2ccc(C)cc21	.	.	.	.	.
CC(C)(C)CC(C)(C)N=C1Nc2ccccc2NC12C[C@H]1CCC(=O)N3CC[C@@H](C2)[C@@H]13 (some centres undefined)	.	.	/	/	?
COc1ccc(-c2nc(SCC(=O)NCCc3ccccc3)n[nH]2)cc1	.	.	.	.	.
Cc1ccccc1NC(=O)c1sc2nc3c(c(-c4ccco4)c2c1N)CCC3	.	.	40µM	.	.[11.4 µM]
CC(C)(C)CN1CCNC(=O)C1CC(=O)N1CCOc2ccccc2C1 (centres undefined)	.	.	50µM	.	.
SMILES	HP1b binding inh	GLS inh	G9a block	BAZ2B block	JMJD2A Tudor inh
O=C(O)CC1S/C(=N/N=C/C=C/c2ccccc2)NC1=O (centres undefined)	.	.	7.9µM	79µM	79µM
COc1cc(NC(=O)Cn2nc(-c3ccc(F)cc3)ccc2=O)ccc1-n1cnnn1	.	.	.	/	.
Cc1ccc(/C=C2\CC(C)CC3=C2NC(=S)NC3c2ccc(C)cc2)cc1 (centres undefined)	.	.	?	.	?
O=[N+]([O-])c1ccc2c(c1)N([O-])C1(CCCCC1)[N+]2=O	?	.	/	40µM	?
COc1cc(/C=C/C=C2/CC/C(=C/C=C/c3ccc(O)c(OC)c3)C2=O)ccc1O	?	?	/	/	56µM
CCOC(=O)Nc1cc(C)c(Cl)cc1OC	.	.	.	.	.
